Measurements reported in PubChem BioAssay (NCI).
About 83,000 compounds went through this panel and 20% of them were active in at least one assay; those are over-represented in the sample as a whole.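 Compound tested at a single concentration for 48 hours in 96-well plates; a percent growth value below 10 was scored as active.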 Activity calls are given as the source filed them.

Legend:
Experiment in all cases: NCI-60 one-dose screen, 48 h (100 = growth as untreated, 0 = no growth, -100 = all killed)
Settings in all cases: 10 µM unless noted
SK-MEL-2 melanoma = tested on: SK-MEL-2 melanoma
EKVX NSCLC = tested on: EKVX NSCLC
SN12C renal = tested on: SN12C renal
UO-31 renal = tested on: UO-31 renal
TK-10 renal = tested on: TK-10 renal
ACHN renal = tested on: ACHN renal
A498 renal = tested on: A498 renal
CCRF-CEM leukemia = tested on: CCRF-CEM leukemia
MOLT-4 leukemia = tested on: MOLT-4 leukemia
SR leukemia = tested on: SR leukemia
RPMI-8226 leukemia = tested on: RPMI-8226 leukemia
OVCAR-8 ovarian = tested on: OVCAR-8 ovarian
OVCAR-5 ovarian = tested on: OVCAR-5 ovarian
OVCAR-4 ovarian = tested on: OVCAR-4 ovarian
SK-OV-3 ovarian = tested on: SK-OV-3 ovarian
IGROV1 ovarian = tested on: IGROV1 ovarian
OVCAR-3 ovarian = tested on: OVCAR-3 ovarian
HS 578T breast = tested on: HS 578T breast
NCI/ADR-RES ovarian = tested on: NCI/ADR-RES ovarian
T-47D breast = tested on: T-47D breast

Measured: growth

O=C(Nc1nc(-c2ccccc2)cs1)c1cc(-c2ccc(Br)cc2)nc2ccccc12
inactive: SK-MEL-2 melanoma 67% | EKVX NSCLC 41.2% | SN12C renal 54.9% | UO-31 renal 17.2% | TK-10 renal 63.2% | ACHN renal 55.4% | CCRF-CEM leukemia 20.9% | MOLT-4 leukemia 24% | SR leukemia 19.5% | RPMI-8226 leukemia 39.9% | OVCAR-8 ovarian 57.1% | OVCAR-5 ovarian 81.7% | OVCAR-4 ovarian 57.6% | SK-OV-3 ovarian 51.6% | IGROV1 ovarian 59.4% | OVCAR-3 ovarian 63.4% | HS 578T breast 62.1% | NCI/ADR-RES ovarian 58.5%
active: A498 renal -55.9%

COc1ccc2[nH]c3nc4cnccc4cc3c2c1
inactive: SK-MEL-2 melanoma 110% | EKVX NSCLC 72.2% | SN12C renal 101% | UO-31 renal 71.2% | TK-10 renal 111% | ACHN renal 98.3% | A498 renal 114% | CCRF-CEM leukemia 98.1% | MOLT-4 leukemia 102% | SR leukemia 103% | RPMI-8226 leukemia 101% | OVCAR-8 ovarian 97% | OVCAR-5 ovarian 128% | OVCAR-4 ovarian 101% | SK-OV-3 ovarian 95.3% | IGROV1 ovarian 89.3% | OVCAR-3 ovarian 104% | HS 578T breast 110% | NCI/ADR-RES ovarian 104%

CCN1CCN(c2ccc(NC(=O)Nc3nc4ccc(-c5ccccc5OC)cc4s3)cc2)CC1
inactive: A498 renal 70.2%
active: SK-MEL-2 melanoma -65.5% | EKVX NSCLC -68.4% | SN12C renal -82.1% | UO-31 renal -91.6% | TK-10 renal -48% | ACHN renal -95.5% | CCRF-CEM leukemia -17.3% | MOLT-4 leukemia -51.7% | SR leukemia -38% | RPMI-8226 leukemia -33% | OVCAR-8 ovarian -52.5% | OVCAR-5 ovarian -11.5% | OVCAR-4 ovarian -76.1% | SK-OV-3 ovarian -12.5% | IGROV1 ovarian -71.3% | OVCAR-3 ovarian -90.5% | HS 578T breast -23.2% | NCI/ADR-RES ovarian -67.3% | T-47D breast -45.4%

O=C1NCc2ccc3c(-c4cccc(Cl)c4)c[nH]c3c21
active: OVCAR-3 ovarian -5.67% | NCI/ADR-RES ovarian 6.99%
inactive: SK-MEL-2 melanoma 38.6% | EKVX NSCLC 28.7% | SN12C renal 36.8% | UO-31 renal 44.8% | TK-10 renal 46.2% | ACHN renal 48.4% | A498 renal 24.7% | CCRF-CEM leukemia 17.4% | MOLT-4 leukemia 18.1% | SR leukemia 20.4% | RPMI-8226 leukemia 25.8% | OVCAR-8 ovarian 25.4% | OVCAR-5 ovarian 39.7% | OVCAR-4 ovarian 53.6% | SK-OV-3 ovarian 10.9% | IGROV1 ovarian 32.2% | HS 578T breast 31.3% | T-47D breast 39%

CCOC(=O)c1c(C)nc2c(c1N)CC(=O)N2CCc1ccccc1
active: TK-10 renal -3.79% | CCRF-CEM leukemia 9.62% | SR leukemia 3.16% | RPMI-8226 leukemia -6.34%
inactive: SK-MEL-2 melanoma 39.2% | EKVX NSCLC 55.9% | SN12C renal 24.3% | UO-31 renal 36.6% | ACHN renal 34.2% | A498 renal 11.9% | MOLT-4 leukemia 18.6% | OVCAR-8 ovarian 24.3% | OVCAR-5 ovarian 53.3% | OVCAR-4 ovarian 62.8% | SK-OV-3 ovarian 45.6% | IGROV1 ovarian 28.7% | OVCAR-3 ovarian 35.4% | HS 578T breast 41.1% | NCI/ADR-RES ovarian 30.1%

CCOC(=O)c1cnn(-c2nc(-c3ccc(F)cc3)c(C#N)c(N3CCOCC3)n2)c1N
inactive: SK-MEL-2 melanoma 90% | EKVX NSCLC 92.9% | SN12C renal 93.9% | UO-31 renal 74.1% | TK-10 renal 64% | ACHN renal 95.7% | A498 renal 71.3% | CCRF-CEM leukemia 92.8% | MOLT-4 leukemia 90.4% | SR leukemia 81.9% | RPMI-8226 leukemia 103% | OVCAR-8 ovarian 100% | OVCAR-5 ovarian 95% | OVCAR-4 ovarian 101% | SK-OV-3 ovarian 101% | IGROV1 ovarian 102% | OVCAR-3 ovarian 113% | HS 578T breast 103% | NCI/ADR-RES ovarian 96.7%

CC(C)(C#N)c1cc(F)cc(C(=O)Nc2cc(Nc3ncccc3-c3ncnc4nc[nH]c34)ccc2F)c1
active: SK-MEL-2 melanoma -12.8% | A498 renal -4.87%
inactive: EKVX NSCLC 59.5% | SN12C renal 56.7% | UO-31 renal 12.8% | TK-10 renal 49% | ACHN renal 38.5% | CCRF-CEM leukemia 38.9% | MOLT-4 leukemia 29.2% | SR leukemia 35.5% | RPMI-8226 leukemia 23.7% | OVCAR-8 ovarian 41.1% | OVCAR-5 ovarian 37% | OVCAR-4 ovarian 70.3% | SK-OV-3 ovarian 63.7% | IGROV1 ovarian 15.4% | OVCAR-3 ovarian 55.2% | HS 578T breast 39.9% | NCI/ADR-RES ovarian 37.1%

CN(C)[C@@H]1C(=O)C(C(N)=O)=C(O)[C@@]2(O)C(=O)C3=C(O)c4c(O)cc(CN5CCc6ccccc6C5)c(Cl)c4C[C@H]3C[C@@H]12
active: SK-MEL-2 melanoma -90.6% | EKVX NSCLC -90.3% | SN12C renal -73% | UO-31 renal -95.5% | TK-10 renal -84.3% | ACHN renal -76.1% | A498 renal -89.2% | CCRF-CEM leukemia -40.7% | MOLT-4 leukemia -67.9% | SR leukemia -50.7% | RPMI-8226 leukemia -46.2% | OVCAR-8 ovarian -80.9% | OVCAR-5 ovarian -87.1% | OVCAR-4 ovarian -44.5% | SK-OV-3 ovarian -93.3% | IGROV1 ovarian -73.2% | OVCAR-3 ovarian -83.3% | HS 578T breast -57.7% | NCI/ADR-RES ovarian -83.7% | T-47D breast -41.4%
